# Screens (PubChem BioAssay)
# Only some compounds are listed: those with a hit (about 3.8% of all), similar ones and a draw of the others.
# ATXN2 expr inh: inhibitors of ATXN2 expression; 360,000 compounds, 0.72% hits; Potency, µM (highest dose often 57 µM), without a hit: at the highest dose activity change, negative = inhibition, hits mostly inhibitors; AID 1745845; HEK-293 ATXN2-luciferase reporter, luminescence, 24 h; note: % is set by controls: 0 for no effect and ±100 for the full control effect; nearly all actives have a fitted effect of over 55% in size
#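 ATXN2-luciferase reporter cells (luciferase flanked by upstream and downstream ATXN2 gene portions) were treated 24 h at 37 °C with compounds at up to 57 uM. SteadyGlo luminescence gave expression; GF-AFC fluorescence gave viability.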
# A549 tox: kills or reduces viability of A549 cells in Nrf2 counter-screen; A549 ARE-Fluc cells, CellTiter-Fluor viability, 18-24 h; Potency, µM (series often up to 46 µM), without a hit: at the highest dose activity change, negative = cytotoxicity, hits mostly inhibitors; 390,000 compounds, 0.16% hits; AID 504648; note: % is set by controls: 0 for no effect and ±100 for the full control effect
#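 Cytotoxicity counterscreen: CellTiter-Fluor fluorescence was measured in A549 ARE_Fluc cells after 18-24 h of compound exposure in a concentration series. The subsequent BugLite luminescent read reports ARE-luciferase activity.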
# ATXN viability: reduces viability in counter-screen for ATXN expression inhibitors; S2 cells (HEK-293 line with an ATXN2-luciferase reporter) viability, CellTiter-Fluor protease fluorescence, 24 h; Potency, µM (highest dose often 56.7 µM), most hits filed as cytotoxic; 400,000 compounds, 0.49% hits; note: nearly all actives have a fitted effect of over 40% in size
# HepG2 viability: kills HepG2 cells in TGF-b inhibitor counter-screen. HepG2 CAGA-GFP viability, ATP luminescence, 18 h. Potency, µM (doses to about 46.1 µM), without a hit: at the top dose activity change, negative = cytotoxicity, most hits filed as cytotoxic. 410,000 compounds, 0.76% hits. AID 588856
#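 HepG2 CAGA-GFP cells (1000/well, DMEM with 1% FBS) received compound, then TGF-beta at 500 pg/mL final, and were incubated 18 hours at 37 degrees C. Viability was read by CellTiter-Glo luminescence. Media-only wells were set as complete cell-killing and DMSO as no toxicity.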
# Nrf2 block: Nrf2 pathway inhibition; Potency, µM (highest dose often 46 µM), inactives show at the highest dose activity change, negative = inhibition, hits mostly inhibitors; AID 504444; A549 ARE-Fluc reporter, luciferase luminescence, 18-24 h; 360,000 compounds, 2.1% hits; note: % is set by controls: 0 for no effect and ±100 for the full control effect; nearly all actives have a fitted effect of over 60% in size
#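 Two sequential reads on A549 ARE_Fluc cells exposed to compound for 18-24 h: a CellTiter-Fluor fluorescence read for viability, then a luciferase luminescence read for Nrf2/ARE activity.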
# TGFb SMAD3 inh: blocks TGF-b signaling; AID 588855; Potency, µM (titrated, usually from 46.1 µM), inactives show at the top dose activity, negative = inhibition, actives largely listed as inhibitors; HepG2 CAGA-GFP TGF-b/SMAD3 reporter, GFP fluorescence, 18 h; TGF-beta stimulated, 500 pg/mL final; 410,000 compounds, 1.2% hits; note: % is set by controls: 0 for no effect and ±100 for the full control effect; nearly all actives have a fitted effect of over 65% in size
#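 HEPG2 CAGA-GFP reporter cells (1000/well, DMEM with 1% FBS) received compounds, then recombinant TGF-beta at 500 pg/mL final for 18 hours at 37 degrees C. Per-cell GFP summed per well was normalised to unstimulated and stimulated DMSO controls before curve fitting.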
# An asterisk follows results filed as active; i = inactive; ? = inconclusive; / = no result given; ! = not confirmed by another sample; [ ] = remark or other dose. Calls come from the whole dose curve; as a rule, active = well fitted curve in the direction sought with a large enough effect; inconclusive = small, poorly fitted or top-dose-only effect, or another doubt; inactive = no such curve, though single readings can be large; an effect the other way counts as inactive or inconclusive. Potency is the fitted concentration of half-maximal effect.
SMILES,ATXN2 expr inh,A549 tox,ATXN viability,HepG2 viability,Nrf2 block,TGFb SMAD3 inh
COC(=O)CCC(=O)NC(=S)Nc1sc(C)c(C)c1C(N)=O,-4.1%,-5.7%,?,-35.7%,26.2%,11.2µM*
OC1(c2ccc(Br)cc2)CCN(Cc2cccc(Br)c2)CC1,/,-5.6%,i,11.2µM*,-1.1%,?
O=c1cc(C(Cl)(Cl)Cl)oc2c1ccc1ccccc12,?,?,/,-49.7%,20.6µM*,-27.4%
Nc1ncc(-c2ccccc2)c(-c2ccc(OCc3ccccc3)cc2O)n1,-7.0%,-14.8%,i,17.8µM*,23.1µM*,?
CCc1nnc(N/N=C/c2cc(Br)c(O)cc2O)n1N,-31.0%,0.6%,i,10µM*,7.3%,7.94µM*
CC1CCCCC1NC(=S)Nc1ccc(SC(F)F)cc1 (stereo not drawn),?,?,?,-38.2%,-105.8%,?
Oc1ccc(OCc2ccccc2)cc1,-5.2%,/,?,/,/,/
COc1ccccc1Cc1c(C2CCCCC2)nc2ccc(C)cn12,?,/,/,-51.4%,/,15.8µM*
Cc1cc(O)c(C)c(O)c1/C=N/NC(=O)c1cccnc1,11.2µM*,-7.1%,i,-11.1%,0.0%,-3.7%
C=C(C)COc1ccc(-c2[nH]ncc2Oc2ccccc2OCC)c(O)c1,?,?,i,-89.3%,?,?
CN1CCN(C(=O)C[C@H]2C[C@H]3c4cc(NC(=O)NC5CCCCC5)ccc4O[C@H]3[C@@H](CO)O2)CC1,8.6%,/,i,32.2%,/,16.4%
COC(=O)c1c(C)oc2ccc(N(C(=O)c3ccncc3)S(=O)(=O)c3ccc(C)cc3C)cc12,?,?,i,3.9%,6.51µM*,?
Cc1nn(Cc2ccc(Cl)cc2Cl)c(C)c1NC(=O)NC12CC3CC(CC(C3)C1)C2,-28.9%,-12.3%,i,14.9%,20.6µM*,0.0%
Cn1cnc2c1c(=O)[nH]c(=O)n2C,30.6µM*!,/,i,/,/,/
CCC(=O)O[C@@H]1CC(=O)O[C@H](C)C/C=C/C=C/[C@H](O)[C@H](C)C[C@H](CC=O)[C@H](O[C@@H]2O[C@H](C)[C@@H](O[C@H]3C[C@@](C)(O)[C@@H](OC(=O)CC)[C@H](C)O3)[C@H](N(C)C)[C@H]2O)[C@H]1OC,/,/,i,/,/,/
COc1cc(C(=O)NCC(c2cccs2)S(=O)(=O)c2ccc(F)cc2)cc(OC)c1OC (stereo not drawn),-2.4%,20.4%,i,-18.8%,/,-2.4%
CCn1c(CSCc2ccc(C)cc2)nnc1SCC(=O)N1CCN(c2ccccc2)CC1,-32.6%,?,i,-10.8%,20.6µM*,?
Cc1ccc(S(=O)(=O)N2C[C@H]3C(=O)C[C@@H](c4ccccc4)N(S(=O)(=O)c4ccc(C)cc4)[C@H]3C[C@H]2c2ccc(Cl)cc2)cc1,-0.9%,/,i,-35.0%,/,-22.7%
COc1ccc(-c2c[n+]3c4n2CCCCC4=C(c2ccccc2)C3)cc1,?,0.5%,?,-33.4%,-6.4%,?
CCOC(=O)CC1=CCc2c1ccc(OC)c2OC,37.6%,2.5%,i,-9.7%,14.1%,2.9%
CCN(Cc1ccccc1)S(=O)(=O)c1ccc(C(=O)N(CCCN(C)C)c2nc3c(C)c(C)ccc3s2)cc1,0.0%,?,?,-102.5%,18.4µM*,?
COc1ccc(OC)c2sc(N3CCN(C(=O)C(C)(C)C)CC3)nc12,17.6%,-5.9%,i,1.4%,/,-12.1%
CC(=O)c1ccc(N2CCN(c3ccnc4cc(Cl)ccc34)CC2)cc1,?,-1.2%,i,-3.7%,1.64µM*,0.4%
Cc1ccc2c(C)c(C(=O)Nc3ccc(S(=O)(=O)Nc4onc(C)c4C)cc3)oc2c1,-2.5%,2.6%,i,-23.2%,-16.4%,-23.6%
O=C1CSC(=Nc2cccc([N+](=O)[O-])c2)N1,/,3.0%,i,-9.8%,-6.9%,-2.7%
SMILES,ATXN2 expr inh,A549 tox,ATXN viability,HepG2 viability,Nrf2 block,TGFb SMAD3 inh
O=C1C=CC(=O)N1c1ccc2c(c1)Cc1cc(F)ccc1-2,0.0%,-3.3%,?,0.4%,-5.5%,-5.7%
Oc1ccc(CNc2ccc(F)cc2)c2cccnc12,-16.0%,?,i,-67.0%,7.31µM*,?
Cc1cc(C)nc(Nc2ccc(N3CCOCC3)cc2)n1,42.6%,-3.3%,i,5.9%,23.2%,9.8%
Cc1ccccc1OCC(=O)Nc1cccc(C(=O)O)c1,0.168µM*,0.1%,i,4.3%,?,14.5%
CC1(C2CCN(Cc3c[nH]c4ccccc34)CC2)NC(=O)N(CCN2CCOCC2)C1=O (stereo not drawn),/,/,i,/,/,/
C[C@@H](NC(=O)c1[nH]cnc1C(=O)Nc1ccc(Cl)cc1)c1ccccc1,-21.1%,18.4µM*,?,-89.6%,5.8µM*,?
Cc1cccc(NC(=O)c2ccc(S(=O)(=O)N3CCC(C)CC3)cc2)n1,-8.1%,-3.4%,i,-14.5%,14.6µM*,-20.5%
COc1ccc(N(CC(=O)Nc2cccc(Cl)c2)S(=O)(=O)c2c(C)[nH]c(=O)[nH]c2=O)cc1,5.6%,-6.5%,i,-0.7%,4.3%,-8.5%
CC(C)(C)C(=O)N1CCN(c2ccnc3cc(Cl)ccc23)CC1,/,-1.6%,i,-33.2%,8.2µM*,-22.9%
Cc1ccc2oc(C(=O)N3CCN(Cc4nccn4C)CC3)c(C)c2c1,4.2%,5.4%,i,-10.8%,6.5%,27.3%
COc1cc(-c2c(-c3ccc4c(c3)OCO4)noc2-c2ccsc2)cc(OC)c1OC,/,/,/,14.3%,/,0.5%
O=C(COc1ccc([N+](=O)[O-])cc1)N1CCC(c2nc3ccccc3s2)CC1,-38.4%,-25.5%,?,-32.7%,14.6µM*,?
C/C(=N\NC(N)=S)c1cc(-c2ccccc2)c(-c2ccccc2)s1,?,-3.0%,?,-41.0%,-1.3%,12.6µM*
CCOC(=O)c1c(NC(C)=O)sc2c(OCC(O)CNC(C)(C)C)c(Br)ccc12 (stereo not drawn),/,-12.2%,/,11.2µM*,11.7%,?
COc1ccc(CNS(=O)(=O)c2ccc(-n3cnnn3)c(C)c2)cc1,8.9%,-1.1%,i,9.9%,-18.1%,6.6%
O=C1c2ccccc2C(=O)c2c1ccc(O)c2O,-19.7%,-8.5%,?,-26.0%,14.1%,-2.6%
Cc1nc2ccccc2n1CCOc1ccc(F)cc1,/,5.6%,i,-5.1%,20.6µM*,3.1%
CCOC(=O)c1sc(NC(=O)CCN2CCCCCC2)c(C(=O)OCC)c1C,1.5%,2.9%,i,17.8µM*,-7.2%,?
